According to PubChem BioAssay (NCATS):
Records with an inconclusive call do not appear. Active and inactive are the calls of the source. Calls come from the whole dose curve; as a rule, active = well fitted curve in the direction sought with a large enough effect; inconclusive = small, poorly fitted or top-dose-only effect, or another doubt; inactive = no such curve, though single readings can be large; an effect the other way counts as inactive or inconclusive.

Key:
[1] = Cellular Toxicity (caspase-3) Mesangial (AID 660); conditions: mesangial cells, normalized: DMSO 0%, 100 µM tamoxifen 100%; at 91.7 µM (top of the series);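 note: combined caspase 3 and 7 activity read by Caspase-Glo luminescence; cells exposed to compound for 16 h before the caspase read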
How it was run: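 Mesangial cells, 1000/well, 5 h settle at 37 °C; compound 16 h, 37 °C; Caspase-Glo 3/7 reagent 20 min RT; luminescence. Norm.: DMSO = 0%, tamoxifen 100 uM = 100%. AC50, Hill fit.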

[2] = Cellular Toxicity (caspase-3) SK-N-SH (AID 661);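 note: 0% = DMSO basal and 100% = 10 µM staurosporine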
How it was run: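 Human neuroblastoma SK-N-SH, 1500 cells/well, 5 hr pre-incubation, then compound 16 hr, 37 °C. Caspase-Glo 3/7 reagent, 1 hr RT, luminescence. Norm. to DMSO/10 uM staurosporine; Hill-fit AC50.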

[3] = Cellular Toxicity (caspase-3) H-4-II-E (AID 663); conditions: H-4-II-E rat hepatoma, scaled: DMSO 0%, 100 µM tamoxifen 100%; at 92.2 µM (top of the series);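 note: cells exposed to compound for 16 hr before readout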
How it was run: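 Apoptosis induction is scored as increased luminescence from caspase 3/7 substrate cleavage in rat hepatoma H-4-II-E cells exposed to compound for 16 hr. Activity is scaled between DMSO and 100 uM tamoxifen.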

[4] = Cellular Toxicity (caspase-3) Hek293 (AID 664); conditions: HEK293 caspase-3 activation, DMSO = 0%, 100 µM tamoxifen = 100%; at 92.2 µM (top of the series);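 note: cells exposed to compound for 16 h at 37 °C before readout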
How it was run: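 Cells plated, 5 hr at 37 °C; compounds added; 16 hr at 37 °C; Caspase-Glo 3/7 reagent, 20 min RT; luminescence read. Activation expressed relative to DMSO and 100 uM tamoxifen, AC50 by Hill model.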

[5] = Cellular Toxicity (caspase-3) N2a (AID 665);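 note: compound exposure lasted 16 h at 37 °C before readout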
How it was run: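 N2a cells, 1500/well, 5 h settle at 37 °C; cpd 16 h, 37 °C; Caspase-Glo 3/7, 1 h RT; luminescence. Norm: DMSO = 0, 10 uM staurosporine = 100%. AC50, Hill fit.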

[6] = Cellular Toxicity (caspase-3) NIH 3T3 (AID 666);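 note: caspase signal read after 16 h compound exposure; 0% = DMSO basal and 100% = 100 µM tamoxifen stimulation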
How it was run: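 Luminescence from aminoluciferin released by caspase-3/7 cleavage of a peptide substrate served as read-out. Mouse fibroblast NIH 3T3 cells were exposed to compounds over a concentration range for 16 hours, and AC50 values came from standard Hill modelling.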

[7] = Cellular Toxicity (caspase-3) Renal Proximal Tubule (AID 667); conditions: Potency: caspase-3 activation;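 note: cells exposed to compound for 16 hours at 37 °C before detection; 0% = DMSO basal and 100% = 10 µM staurosporine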
How it was run: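 Caspase 3/7 activation measured by luminescent aminoluciferin release in primary rat proximal tubule cells after 16 hr compound exposure at 37 °C. AC50 from Hill-fitted concentration-response, scaled between DMSO and 10 uM staurosporine.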

[8] = target: Cytochrome P450 3A4 (Homo sapiens) (UniProt P08684); test: qHTS Assay for Inhibitors and Substrates of Cytochrome P450 3A4 (AID 884); note: % is set by controls: 0 for no effect and ±100 for the full control effect; nearly all actives have a fitted effect of over 50% in size
How it was run: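 20 nM human CYP3A4 with 25 uM Luciferin-PPXE (at KM) in 200 mM KPO4, preincubated 10 min with compound; NADPH regeneration started a 60 min RT reaction. Luciferin detected by luminescence, normalized to 57 uM ketoconazole as full inhibition.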

[9] = Cell Viability - LYMP2-001 (AID 921);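 note: 0% = DMSO only and full inhibition = tetraoctylammonium bromide control wells; nearly all actives have a fitted effect of over 70% in size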
How it was run: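 Cellular ATP loss read by luciferase luminescence after 24 h compound exposure at 37 C in complete medium. LYMP2-001 lymphoblastoid cells, 2500/well; qHTS concentration-response data fitted with Hill equation for AC50.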

[10] = MultiTox-Fluor Cytotoxicity Assay - LYMP1-001 - Dead Cells (AID 946)
How it was run: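 AC50 from Hill fit of concentration-response; data normalized to DMSO (basal) and 15 uM tetraoctylammonium bromide (100%). LYMP1-001 lymphoblastoid cells, 2500/well, 16 hr compound at 37 C; dead-cell protease fluorescence, Ex/Em 485/520.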

[11] = MultiTox-Fluor Cytotoxicity Assay - LYMP1-001 - Live Cells (AID 947);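 note: 0% = DMSO only and full inhibition = tetraoctylammonium bromide control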
[12] = Cell Viability - LYMP1-002 - Assay at 16 hr (AID 948);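 note: 0% = DMSO alone and full effect = 92 µM tetraoctylammonium bromide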
How it was run: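 ATP luminescence (CellTiter-Glo) was measured after 16 hr compound exposure at 37 C of 2500 lymphoblastoid LYMP1-002 cells per well. Concentration-response curves were fitted with the Hill equation to give AC50.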

[13] = MultiTox-Fluor Cytotoxicity Assay - LYMP1-002 - Live Cells (AID 955); note: % is set by controls: 0 for no effect and ±100 for the full control effect
How it was run: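 Read-out is live-cell protease activity (cell-permeant GF-AFC substrate, fluorescence Ex/Em=405/510), where a decrease indicates acute toxicity. Human lymphoblastoid cells were treated 16 hours at 37 C in a concentration series, and AC50 values came from standard Hill modelling.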

[14] = MultiTox-Fluor Cytotoxicity Assay - LYMP1-002 - Dead Cells (AID 960); note: nearly all actives have a fitted effect of over 60% in size
How it was run: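 LYMP1-002 cells 2500/well; 5 hr 37 C pre-incubation; compound 16 hr 37 C; MultiTox-Fluor reagent 60 min RT; dead-cell fluor Ex/Em 485/520. Norm. to DMSO (0%) vs 15 uM tetraoctylammonium bromide (100%); Hill AC50.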

[15] = MultiTox-Fluor Cytotoxicity Assay - LYMP1-003 - Dead Cells (AID 961); note: nearly all actives have a fitted effect of over 70% in size
How it was run: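 Human lymphoblastoid LYMP1-003 cells (2500/well) were treated with compounds for 16 hr at 37 C in complete medium. Dead-cell protease release was read by bis-AAF-R110 fluorescence (Ex/Em 485/520). AC50 came from Hill fits, normalized to DMSO and 15 uM tetraoctylammonium bromide.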

[16] = MultiTox-Fluor Cytotoxicity Assay - LYMP1-003 - Live Cells (AID 962);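 note: cells exposed to compound for 16 hours at 37 °C; 0% = DMSO only and full loss = 92 µM tetraoctylammonium bromide; cytotoxic hits lower the live-cell protease signal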
How it was run: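 qHTS, 1536-well; 2500 cells/well LYMP1-003; 5 hr 37 C settle; cpd 16 hr 37 C; MultiTox-Fluor reagent 60 min RT; live-cell protease fluor. 405/510; Hill-fit AC50; tetraoctylammonium bromide pos. ctrl.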

[17] = Cell Viability - LYMP1-003 - Assay at 24 hr (AID 963);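 note: plate controls were DMSO only for no effect and tetraoctylammonium bromide positive control for full effect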
How it was run: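 Cells seeded at 2500/well, 5 hr at 37 C; compounds added; 24 hr at 37 C; CellTiter-Glo added, 30 min room temperature; luminescence read. Decrease in ATP taken as cytotoxicity, AC50 from Hill modelling.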

[18] = Cell Viability - LYMP1-003 - Assay at 40 hr (AID 964); note: % is set by controls: 0 for no effect and ±100 for the full control effect; nearly all actives have a fitted effect of over 60% in size
How it was run: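 Cells were seeded at 2500 per well and incubated 5 hr at 37 C. Compounds were added across a concentration series and left 40 hr at 37 C. CellTiter-Glo was added for 30 min at room temperature before luminescence reading.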

[19] = Cell Viability - LYMP2-003 (AID 965);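 note: cells exposed to compounds for 24 h before reading; 0% = DMSO only and full effect = 92 µM tetraoctylammonium bromide; nearly all actives have a fitted effect of over 50% in size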
How it was run: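 CellTiter-Glo luminescence quantified ATP loss after 24 h compound treatment of LYMP2-003 lymphoblastoid cells at 37 C. Titration series were fitted with the standard Hill equation to give AC50.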

[20] = Cell Viability - LYMP2-004 (AID 966);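 note: plate controls were DMSO only for no effect and tetraoctylammonium bromide control for full effect; nearly all actives have a fitted effect of over 65% in size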
How it was run: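 Cells seeded 2500/well, rested 5 hr at 37 C, dosed across a concentration series, incubated 24 hr at 37 C, then CellTiter-Glo added for 30 min at room temperature and luminescence read. Hill fitting gave AC50.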

Chain of Cytochrome P450 3A4 (Homo sapiens) (P08684 whole entry, looked up): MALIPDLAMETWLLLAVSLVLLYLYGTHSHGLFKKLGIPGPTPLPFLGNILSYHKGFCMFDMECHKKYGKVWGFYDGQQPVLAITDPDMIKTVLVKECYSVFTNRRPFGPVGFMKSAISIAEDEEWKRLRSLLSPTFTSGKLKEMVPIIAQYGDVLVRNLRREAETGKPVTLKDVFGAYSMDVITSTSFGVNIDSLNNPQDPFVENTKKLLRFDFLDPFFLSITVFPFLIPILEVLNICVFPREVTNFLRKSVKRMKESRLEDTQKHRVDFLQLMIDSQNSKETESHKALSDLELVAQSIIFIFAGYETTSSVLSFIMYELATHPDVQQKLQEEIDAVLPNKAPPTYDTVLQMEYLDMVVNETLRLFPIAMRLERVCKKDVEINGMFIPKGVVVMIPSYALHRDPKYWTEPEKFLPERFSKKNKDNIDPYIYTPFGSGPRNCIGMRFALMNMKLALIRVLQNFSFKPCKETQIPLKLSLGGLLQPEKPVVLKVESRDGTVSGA

CC/C=C/C#N
inactive: caspase-3 activation [1] -0.969% | outcome [2] | caspase-3 activation [3] 0.211% | caspase-3 activation [4] 1.85% | outcome [5] | outcome [6] | Potency [7] | Potency [8] | Potency [9] | outcome [10] | outcome [11] | outcome [12] | outcome [13] | outcome [14] | Potency [15] | Potency [16] | Potency [17] | Potency [18] | Potency [19]

CC(=O)OC(C)C
inactive: caspase-3 activation [1] 0.284% | outcome [2] | caspase-3 activation [3] 0.45% | caspase-3 activation [4] 0.887% | outcome [5] | outcome [6] | Potency [7] | Potency [8] | Potency [9] | outcome [10] | outcome [11] | outcome [12] | outcome [13] | outcome [14] | Potency [15] | Potency [16] | Potency [17] | Potency [18] | Potency [19] | Potency [20]

Cc1cc(C(=O)O)ccc1[N+](=O)[O-]
inactive: caspase-3 activation [1] 0.159% | outcome [2] | caspase-3 activation [3] -0.927% | caspase-3 activation [4] 1.07% | outcome [5] | outcome [6] | Potency [7] | Potency [8] | Potency [9] | outcome [10] | outcome [11] | outcome [12] | outcome [13] | outcome [14] | Potency [15] | Potency [16] | Potency [17] | Potency [18] | Potency [19] | Potency [20]

C=C(C)C1CC=C(C)C(OC(C)=O)C1 (stereo not drawn)
inactive: caspase-3 activation [1] -0.114% | outcome [2] | caspase-3 activation [3] 2.65% | caspase-3 activation [4] 1.35% | outcome [5] | outcome [6] | Potency [7] | Potency [8] | Potency [9] | outcome [10] | outcome [11] | outcome [12] | outcome [13] | outcome [14] | Potency [15] | Potency [16] | Potency [17] | Potency [18] | Potency [19] | Potency [20]

Cc1cc(C)cc([N+](=O)[O-])c1
inactive: caspase-3 activation [1] -0.822% | outcome [2] | caspase-3 activation [3] 0.227% | caspase-3 activation [4] 0.15% | outcome [5] | outcome [6] | Potency [7] | Potency [8] | Potency [9] | outcome [10] | outcome [11] | outcome [12] | outcome [13] | outcome [14] | Potency [15] | Potency [16] | Potency [17] | Potency [18] | Potency [19] | Potency [20]

FB(F)F
inactive: caspase-3 activation [1] 3.07% | outcome [2] | caspase-3 activation [3] 0.388% | caspase-3 activation [4] 2.37% | outcome [5] | outcome [6] | Potency [7] | Potency [8] | Potency [9] | outcome [10] | outcome [11] | outcome [12] | outcome [13] | outcome [14] | Potency [15] | Potency [16] | Potency [17] | Potency [18] | Potency [19]

O=C1CCCCC1
inactive: caspase-3 activation [1] 1.1% | outcome [2] | caspase-3 activation [3] 0.476% | caspase-3 activation [4] 0.988% | outcome [5] | outcome [6] | Potency [7] | Potency [8] | Potency [9] | outcome [10] | outcome [11] | outcome [12] | outcome [13] | outcome [14] | Potency [15] | Potency [16] | Potency [17] | Potency [18] | Potency [19]

CC(O)COC(C)(C)C (stereo not drawn)
inactive: caspase-3 activation [1] -1.28% | outcome [2] | caspase-3 activation [3] -0.238% | caspase-3 activation [4] 2.41% | outcome [5] | outcome [6] | Potency [7] | Potency [8] | Potency [9] | outcome [10] | outcome [11] | outcome [12] | outcome [13] | outcome [14] | Potency [15] | Potency [16] | Potency [17] | Potency [18] | Potency [19]

O=[N+]([O-])c1cccc(Cl)c1
inactive: caspase-3 activation [1] -0.653% | outcome [2] | caspase-3 activation [3] 0.41% | caspase-3 activation [4] -2.38% | outcome [5] | outcome [6] | Potency [7] | Potency [8] | Potency [9] | outcome [10] | outcome [11] | outcome [12] | outcome [13] | outcome [14] | Potency [15] | Potency [16] | Potency [17] | Potency [18] | Potency [19]

CSc1ccc(C=O)cc1
inactive: caspase-3 activation [1] -0.251% | outcome [2] | caspase-3 activation [3] 2.78% | caspase-3 activation [4] 0.206% | outcome [5] | outcome [6] | Potency [7] | Potency [8] | Potency [9] | outcome [10] | outcome [11] | outcome [12] | outcome [13] | outcome [14] | Potency [15] | Potency [16] | Potency [17] | Potency [18] | Potency [19] | Potency [20]

CC(C=O)Cc1ccc(C(C)(C)C)cc1 (stereo not drawn)
inactive: caspase-3 activation [1] 0.925% | outcome [2] | caspase-3 activation [3] 0.297% | caspase-3 activation [4] -0.395% | outcome [5] | outcome [6] | Potency [7] | Potency [8] | Potency [9] | outcome [10] | outcome [11] | outcome [12] | outcome [13] | outcome [14] | Potency [15] | Potency [16] | Potency [17] | Potency [18] | Potency [19]

c1ccc2c(c1)Oc1ccccc1S2
inactive: caspase-3 activation [1] -0.346% | outcome [2] | caspase-3 activation [3] -0.0621% | caspase-3 activation [4] -0.379% | outcome [5] | outcome [6] | Potency [7] | Potency [8] | Potency [9] | outcome [10] | outcome [11] | outcome [12] | outcome [13] | outcome [14] | Potency [15] | Potency [16] | Potency [17] | Potency [18] | Potency [19]

CC1CCCO1 (stereo not drawn)
inactive: caspase-3 activation [1] -0.0447% | outcome [2] | caspase-3 activation [3] -0.992% | caspase-3 activation [4] -1.6% | outcome [5] | outcome [6] | Potency [7] | Potency [8] | Potency [9] | outcome [10] | outcome [11] | outcome [12] | outcome [13] | outcome [14] | Potency [15] | Potency [16] | Potency [17] | Potency [18] | Potency [19] | Potency [20]

CC(=O)c1ccccc1[N+](=O)[O-]
inactive: caspase-3 activation [1] -0.0773% | outcome [2] | caspase-3 activation [3] 0.797% | caspase-3 activation [4] 1.17% | outcome [5] | outcome [6] | Potency [7] | Potency [8] | Potency [9] | outcome [10] | outcome [11] | outcome [12] | outcome [13] | outcome [14] | Potency [15] | Potency [16] | Potency [17] | Potency [18] | Potency [19] | Potency [20]
